{"source": "PubChem BioAssay (EPA / NIEHS)", "note": "Calls of active or inactive are those of the source. Rule for the calls: active = hit-call score of the fitted dose curve at least 0.9, where 1 is the maximum; inactive = score below 0.9.", "data": [{"target": "Transcription factor Sp1 (Homo sapiens) (UniProt P08047)", "sequence (P08047 whole entry, looked up)": "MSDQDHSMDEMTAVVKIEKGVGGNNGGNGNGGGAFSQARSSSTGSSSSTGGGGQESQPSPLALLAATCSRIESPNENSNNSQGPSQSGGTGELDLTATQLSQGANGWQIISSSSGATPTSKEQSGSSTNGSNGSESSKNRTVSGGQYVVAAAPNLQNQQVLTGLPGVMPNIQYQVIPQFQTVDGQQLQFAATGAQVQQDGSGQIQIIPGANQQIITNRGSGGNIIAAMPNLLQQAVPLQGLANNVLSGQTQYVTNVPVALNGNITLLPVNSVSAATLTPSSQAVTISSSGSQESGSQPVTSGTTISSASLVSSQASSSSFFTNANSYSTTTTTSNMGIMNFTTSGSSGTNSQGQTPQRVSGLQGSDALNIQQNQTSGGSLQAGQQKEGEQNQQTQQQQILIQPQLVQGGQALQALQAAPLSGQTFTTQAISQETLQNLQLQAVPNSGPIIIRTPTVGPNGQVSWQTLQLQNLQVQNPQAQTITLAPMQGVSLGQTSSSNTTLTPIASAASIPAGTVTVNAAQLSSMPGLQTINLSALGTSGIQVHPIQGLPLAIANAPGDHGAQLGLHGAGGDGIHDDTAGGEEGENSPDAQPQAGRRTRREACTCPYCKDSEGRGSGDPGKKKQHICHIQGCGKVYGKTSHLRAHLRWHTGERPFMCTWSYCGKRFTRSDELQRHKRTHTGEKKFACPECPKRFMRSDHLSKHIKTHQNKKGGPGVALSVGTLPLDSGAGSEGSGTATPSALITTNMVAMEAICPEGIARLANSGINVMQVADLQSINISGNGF", "experiment": "ATG_Sp1_CIS: Attagene CIS-FACTORIAL HepG2 Assay for human Specificity Protein 1 (Sp1) (AID 2282961)", "conditions": "HepG2 Sp1 cis-reporter transcription, actives raise or lower the signal", "method": "ATG_CIS is a cell-based, multiplexed-readout assay that uses HepG2, a human liver cell line, with measurements taken at 24 hours after chemical dosing in a 24-well plate.ATG_Sp1_CIS is one of 52 assay component(s) measured or calculated from the ATG_CIS assay. It is designed to make measurements of mRNA induction, a form of inducible reporter, as detected with fluorescence intensity signals by Reverse transcription polymerase chain reaction (RT-PCR) and Capillary electrophoresis technology.Data from the assay component ATG_Sp1_CIS was analyzed into 1 assay endpoint. This assay endpoint, ATG_Sp1_CIS, was analyzed with bidirectional fitting relative to DMSO as the negative control and baseline of activity. Using a type of inducible reporter, measures of mRNA for gain or loss-of-signal activity can be used to understand the reporter gene at the transcription factor-level as they relate to the gene SP1. Furthermore, this assay endpoint can be referred to as a primary readout, because this assay has produced multiple assay endpoints where this one serves a reporter gene function. To generalize the intended target to other relatable targets, this assay endpoint is annotated to the dna binding intended target family, where the subfamily is zinc finger.\nHuman liver HepG2 cells are transiently transfected with multiple reporter transcription units (MRTUs) in 6-well plates using FuGene 6 reagent (Roche; 3 ml FuGene/1 mg DNA). The MRTU constructs are regulated by a cis-regulating element (promoter). […] A major difference between the CIS and TRANS system is that in CIS activities of endogenous TFs are measured, whereas the TRANS assay evaluates changes in activities of exogenous, chimeric NR-Gal4 proteins. […] At the end of 24 hour incubation, total RNA was isolated using TriZol reagent (Invitrogen). The isolated RNA is then reverse-transcribed using oligo(dT) primer and Mo-MLV reverse transcriptase (Invitrogen) with DNAse I (Ambion) treatment for 30 min. The one-tenth of the produced cDNA was amplified by PCR using Taq DNA polymerase (Invitrogen) and two reporter sequence-specific primers. The PCR products were fluorescently labeled by primer extension with 6-arboxyfluorescein (6-FAM) 5'-labeled reporter sequence-specific primer (2 min at 95 C, 20 s at 68 C and 10 min at 72 C) and these products were digested with 5U of HpaI (New England Biolabs) for 2h at 37 C. The fragments were purified using Qiaquick PCR columns (Qiagen), analyzed on an ABI 3130xL genetic analyzer (Applied Biosystems) with peak positions identified by using a set of X-rhodamine (ROX)-labeled MapMarker1000 molecular weight standards (BioVentures). The raw capillary electrophoresis data was processed using Attagraph software (Attagene).", "values": [{"smiles": "COC(=O)c1ccc(C)cc1", "outcome": "inactive"}, {"smiles": "CC(O)C(C)O", "note": "(stereo not given)", "outcome": "inactive"}, {"smiles": "CCCCN", "outcome": "inactive"}, {"smiles": "CC(C)=CCC[C@H](C)CC=O", "outcome": "inactive"}, {"smiles": "CCOC(=O)c1ccccc1OC", "outcome": "inactive"}, {"smiles": "CO[Si](CCCn1c(=O)n(CCC[Si](OC)(OC)OC)c(=O)n(CCC[Si](OC)(OC)OC)c1=O)(OC)OC", "outcome": "inactive"}, {"smiles": "O=C(O)c1snc(Cl)c1Cl", "outcome": "inactive"}, {"smiles": "Cc1ccc(C(=O)c2cc(O)c(O)c([N+](=O)[O-])c2)cc1", "outcome": "inactive"}, {"smiles": "Cc1ccc(C(=O)O)o1", "outcome": "inactive"}, {"smiles": "COC(C)CCO", "note": "(stereo not given)", "outcome": "inactive"}, {"smiles": "CCC(O)CO", "note": "(stereo not given)", "outcome": "inactive"}, {"smiles": "OCc1cccnc1", "outcome": "inactive"}, {"smiles": "C=C(C)C(=O)NCCCN(C)C", "outcome": "inactive"}, {"smiles": "CCCC(=O)C(C)=O", "outcome": "inactive"}, {"smiles": "CC(=O)Nc1ccccc1O", "outcome": "inactive"}, {"smiles": "C=C[C@@H](C)CCC=C(C)C", "outcome": "inactive"}, {"smiles": "C=C(C)[C@@H]1CCC2=CC(=O)C[C@@H](C)[C@]2(C)C1", "outcome": "inactive"}, {"smiles": "O=Cc1ccc(F)cc1", "outcome": "inactive"}, {"smiles": "C[C@H]1C[C@H]2[C@@H]3CCC4=CC(=O)C=C[C@]4(C)[C@@]3(F)[C@@H](O)C[C@]2(C)[C@@]1(O)C(=O)COP(=O)(O)O", "outcome": "inactive"}, {"smiles": "CCC(=O)OCc1ccccc1", "outcome": "inactive"}, {"smiles": "Nc1ccc(S(=O)(=O)O)c(N)c1", "outcome": "inactive"}, {"smiles": "BrC1CCC(Br)C(Br)CCC(Br)C(Br)CCC1Br", "note": "(stereo not given)", "AC50": "87 µM (active)"}, {"smiles": "Cc1ccc(C=O)cc1", "outcome": "inactive"}, {"smiles": "CCN(CC)c1ccc2c(-c3ccccc3C(=O)O)c3ccc(=[N+](CC)CC)cc-3oc2c1", "outcome": "inactive"}, {"smiles": "CCCCCCCCCCCCCCCC(=O)O", "outcome": "inactive"}, {"smiles": "OCCOCCOCCOCCO", "outcome": "inactive"}, {"smiles": "C=CC(C)(CCC=C(C)C)OC=O", "note": "(stereo not given)", "outcome": "inactive"}, {"smiles": "Nc1cc(N)cc(C(=O)O)c1", "outcome": "inactive"}, {"smiles": "c1cc(C(c2ccc(OCC3CO3)cc2)c2ccc(OCC3CO3)cc2)ccc1OCC1CO1", "note": "(stereo not given)", "AC50": "100 µM (active)"}, {"smiles": "C=CC[N+](C)(C)CC=C", "outcome": "inactive"}, {"smiles": "O=C(O)CCCCCCCC(=O)O", "outcome": "inactive"}, {"smiles": "CCCCCCCCCCCCCC(=O)O", "outcome": "inactive"}, {"smiles": "CSc1nnc(C(C)(C)C)c(=O)[nH]1", "outcome": "inactive"}, {"smiles": "CCCCCCCCCCCCN", "outcome": "inactive"}, {"smiles": "O=C1OC2(c3cc(Br)c(O)c(Br)c3Oc3c2cc(Br)c(O)c3Br)c2c(Cl)c(Cl)c(Cl)c(Cl)c21", "outcome": "inactive"}, {"smiles": "CC(C#N)(CCC(=O)O)N=NC(C)(C#N)CCC(=O)O", "note": "(stereo not given)", "outcome": "inactive"}, {"smiles": "CCN(CC)c1ccc(C(=C2C=CC(=[N+](CC)CC)C=C2)c2ccc(S(=O)(=O)O)cc2S(=O)(=O)[O-])cc1", "outcome": "inactive"}, {"smiles": "O=C(O)CCSCCC(=O)O", "outcome": "inactive"}, {"smiles": "CC(C)C(C)(C)C(C)(C)C(C)(C)S", "outcome": "inactive"}, {"smiles": "Cc1cc(C2(c3cc(C)c(O)cc3C)OS(=O)(=O)c3ccccc32)c(C)cc1O", "outcome": "inactive"}]}]}
